Laboratory results as given in PubChem BioAssay (NCI).
The panel holds about 83,000 compounds, 20% with a hit somewhere; the sample as a whole holds those more often.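 Step 1: grow cells in 96-well plates. Step 2: add test compound at a single concentration. Step 3: incubate 48 h. Step 4: record percent growth.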 Unmarked numbers belong to inactive results. Active and inactive are the calls of the source. How the source made its calls: active means growth percent below 10; inactive means the rest.

How the values were obtained:
Experiment in all cases: NCI-60 one-dose screen, 48 h (100 = growth as untreated, 0 = no growth, -100 = all killed)
Details in all cases: 10 µM
NCI-H23 lung = system: NCI-H23 lung
NCI-H226 lung = system: NCI-H226 lung
NCI-H322M lung = system: NCI-H322M lung
HOP-62 NSCLC = system: HOP-62 NSCLC
NCI-H460 lung = system: NCI-H460 lung
NCI-H522 lung = system: NCI-H522 lung
A549/ATCC NSCLC = system: A549/ATCC NSCLC
786-0 renal = system: 786-0 renal
COLO 205 colon = system: COLO 205 colon
DU-145 prostate = system: DU-145 prostate

SMILES	growth (NCI-H23 lung) [%]	growth (NCI-H226 lung) [%]	growth (NCI-H322M lung)	growth (HOP-62 NSCLC)	growth (NCI-H460 lung)	growth (NCI-H522 lung)	growth (A549/ATCC NSCLC)	growth (786-0 renal)	growth (COLO 205 colon)	growth (DU-145 prostate)
c1ccc([C@H]2CN3CCSC3=N2)cc1	96.8	97.4	101%	109%	114%	90.8%	102%	99.3%	106%	92.1%
CC1CN(Cc2ccccc2)C(=O)NC1=O (stereo not drawn)	110	106	122%	105%	109%	91.8%	103%	112%	108%	–
COc1ccc(OC)c2c1C(=O)CC2C (stereo not drawn)	102	101	96.5%	101%	104%	110%	103%	108%	106%	107%
O=C(CC(NC(=O)OCc1ccccc1)C(=O)OCc1ccccc1)OCc1ccccc1 (stereo not drawn)	106	106	99%	94%	101%	89.2%	99.3%	106%	99.1%	111%
COc1ccc(-c2csc(NC(=O)CSc3nc(C)c(-c4ccccc4)n3Nc3ccccc3)n2)cc1	21.8	63.8	69.8%	71.1%	43.2%	58.2%	36.6%	53.3%	66.6%	65.3%
CCCC1(CC(=O)O)OCCc2c1[nH]c1ccccc21 (stereo not drawn)	93.4	98.4	109%	107%	109%	37.2%	99.3%	103%	229%	114%
COc1cc(/C=C2\Oc3cc(OCC(=O)c4ccccc4)ccc3C2=O)cc(OC)c1OC	105	104	126%	2.36% (active)	93%	105%	118%	-45.9% (active)	146%	94.9%
N#Cc1cc(-c2cc3ccccc3o2)oc1N	11.4	17.4	2.76% (active)	20%	9.76% (active)	-4.4% (active)	-5.69% (active)	11.7%	12.9%	–
COc1cc(/C=C2\CCCC3=C2N=C2SC=NN2C3c2cc(OC)c(OC)c(OC)c2)cc(OC)c1OC (stereo not drawn)	28.9	13.6	28.4%	11.8%	1.24% (active)	46.5%	13.1%	32%	25.7%	8.36% (active)
CCOC(=O)C1CCc2c(ccc3ccccc23)N1CCC#N (stereo not drawn)	89.7	98.7	85.7%	101%	109%	93.3%	104%	100%	119%	111%
C[C@@H]1C=C2C(=O)O[C@@H]3CC[C@H](C1)[C@]23O	80.6	106	82.5%	71.7%	80.9%	2.22% (active)	67.1%	103%	74%	-25.9% (active)
COc1cc(/C=N/NC(=O)c2ccccc2Nc2cccc(C(F)(F)F)c2)cc(OC)c1OC	45.3	36.9	47%	133%	-17.6% (active)	4.06% (active)	15%	177%	54.4%	-22.6% (active)
Cc1ccc(Nc2nnc(-c3cc(-c4ccncc4)n(-c4ccccc4)n3)s2)cc1	90.5	86.2	98.7%	114%	56.8%	84.5%	60.5%	41.9%	73.8%	107%
N#Cc1ncc(-c2ccc(C(F)(F)F)cc2)c(NCc2cc(C(F)(F)F)cc(C(F)(F)F)c2)n1	10.6	43.8	70.2%	39.2%	2.11% (active)	12.2%	29.2%	40.3%	-24.1% (active)	28.2%
